Reference: PubChem BioAssay (Tox21)
Where “and” joins values, the source holds several entries; their conditions need not be identical. Identical values can stand only once. Records with an inconclusive call do not appear. Where a call stands in place of a potency, no number is given. Some structures have more than one record in an assay (separate samples or runs), and their calls can disagree. Calls of active or inactive are those of the source. Unless noted, the call rests on the fitted dose curve.

Key:
[1] = Nuclear factor erythroid 2-related factor 2/antioxidant responsive element (Nrf2/ARE) small molecule agonists: qHTS cell viability counter screen in human keratinocytes (AID 1919968; active means well fitted curve in the direction sought with a large enough effect in the repeat runs; an effect the other way counts as inactive or inconclusive; further: nearly all actives have a fitted effect of over 55% in size; further: potency means the concentration at half of the fitted maximal effect)
Summary of the method: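 After a 5 h attachment period, ARE-reporter keratinocytes were dosed with compounds in DMSO and then cultured 23 h at 37 C. Cell viability came from CellTiter-Fluor signal read after a further 1 h.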

[2] = Nuclear factor erythroid 2-related factor 2/antioxidant responsive element (Nrf2/ARE) small molecule agonists: luciferase reporter gene qHTS assay in human keratinocytes (AID 1919969); further: nearly all actives have a fitted effect of over 35% in size; further: potency means the concentration at half of the fitted maximal effect
[3] = molecular target: Gonadotropin-releasing hormone receptor (Homo sapiens) (UniProt P30968); test: Human gonadotropin-releasing hormone receptor (GnRHR) small molecule agonists, calcium flux assay in GnRHR-HEK293 cells (AID 1920063); further: nearly all actives have a fitted effect of over 35% in size
Summary of the method: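 We seeded human GnRHR-expressing HEK293 cells for 18 hours, loaded them with calcium dye for an hour at 37 C, added test compounds, and recorded fluorescence intensity kinetically for three minutes.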

[4] = molecular target: KiSS-1 receptor (Homo sapiens) (UniProt Q969F8); test: Human kisspeptin (KISS1R) small molecule agonists, calcium flux assay in KISS1R-HEK293 cells (AID 1920064; active means well fitted curve in the direction sought with a large enough effect in the repeat runs; an effect the other way counts as inactive or inconclusive)
Summary of the method: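 Kinetic calcium assay, 1 s sampling over 3 min at Ex/Em 480/540, in HEK293 cells engineered with human KISS1R; compounds delivered in DMSO after 1 h dye loading.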

[5] = G protein-coupled receptor (GPCR) small molecule agonists, calcium flux assay: HEK293 wild type cell line counter screen (AID 1920065)
Summary of the method: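 Calcium-sensitive dye, loaded 1 h at 37 C into cells cultured 18 h, reports compound-evoked calcium release as fluorescence (Ex/Em 480/540), measured over 3 min. Agonist mode; 15-point titrations, triplicate.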

[6] = p53 small molecule agonists, cell-based qHTS assay with human liver microsomes (AID 1963577)
Summary of the method: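 p53RE-bla reporter cells were pre-incubated 5 h at 37 C, then treated with compounds plus human liver microsomes (0.5 mg/mL final) and NADPH (0.5 mg/mL final) for 16 h at 37 C. Beta-lactamase activity was read by LiveBLAzer fluorescence after 2 h at room temperature.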

[7] = p53 small molecule agonists, cell-based qHTS assay with rat liver microsomes (AID 1963578)
Summary of the method: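 p53RE-bla cells were exposed to compounds together with rat liver microsomes (0.5 mg/mL final) and NADPH (0.5 mg/mL final) for 16 h at 37 C, then read by LiveBLAzer beta-lactamase fluorescence after 2 h at room temperature.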

[8] = p53 small molecule agonists, cell-based qHTS assay with human liver microsomes: qHTS cell viability counter screen (AID 1963579); further: nearly all actives have a fitted effect of over 45% in size
Summary of the method: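 p53RE-bla cells (4,000/well) were pre-incubated 5 h at 37 C, then given compounds in DMSO plus human liver microsomes (0.5 mg/mL final) and NADPH (0.5 mg/mL final) for 16 h at 37 C. Viability was read by CellTiter-Glo luminescence.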

[9] = p53 small molecule agonists, cell-based qHTS assay (AID 1963582; active means well fitted activation curve with a large enough effect in the signal ratio in the repeat runs, not every such curve was filed as active; the % refers to the signal ratio)
Summary of the method: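 In this cell-based concentration-response screen, a p53 response element drives beta-lactamase; cells received DMSO-borne compounds after 5 h culture and were incubated a further 16 h before FRET substrate development.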

[10] = molecular target: 5-hydroxytryptamine receptor 2A (Homo sapiens) (UniProt P28223); test: 5-hydroxytryptamine receptor 2A (HTR2A) small molecule antagonists, cell-based qHTS assay (AID 1963586); further: nearly all actives have a fitted effect of over 45% in size; further: potency means the concentration at half of the fitted maximal effect
Summary of the method: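 Antagonist-mode intracellular calcium assay: DOI (4 nM) added after 5 min compound pre-incubation at room temperature to dye-loaded HTR2A-CHO cells. Fluorescence followed for 3 min, sampled every second.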

[11] = molecular target: 5-hydroxytryptamine receptor 2A (Homo sapiens) (UniProt P28223); test: 5-hydroxytryptamine receptor 2A (HTR2A) small molecule agonists, cell-based qHTS assay (AID 1963587); further: nearly all actives have a fitted effect of over 30% in size
Summary of the method: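 CHO cells stably expressing human HTR2A, plated 18 h, loaded with calcium dye 1 h at 37 C. Agonist mode: compounds added and intracellular calcium fluorescence recorded kinetically for 2 min at 1 sec intervals.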

[12] = molecular target: Muscarinic acetylcholine receptor M1 (Homo sapiens) (UniProt P11229); test: Cholinergic receptor muscarinic 1 (CHRM1) small molecule antagonists, cell-based qHTS assay (AID 1963588); further: nearly all actives have a fitted effect of over 40% in size; further: potency means the concentration at half of the fitted maximal effect
Summary of the method: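 CHRM1-CHO calcium-flux assay, antagonist mode. Cells were seeded 18 h, dye-loaded 1 h at 37 C and given compound for 5 min at RT, then acetylcholine was added at 50nM. FDSS fluorescence was read 3 min; 15 concentrations, three runs.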

[13] = molecular target: Muscarinic acetylcholine receptor M1 (Homo sapiens) (UniProt P11229); test: Cholinergic receptor muscarinic 1 (CHRM1) small molecule agonists, cell-based qHTS assay (AID 1963589); further: nearly all actives have a fitted effect of over 35% in size
Summary of the method: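 Measures agonist-induced intracellular calcium rise. Stable human CHRM1 CHO line, 1 h dye load at 37 C, compounds from DMSO, kinetic fluorescence read.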

[14] = cAMP Responsive Elements (CRE) small molecule agonists, cell-based qHTS assay (AID 1963590)
Summary of the method: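 A CRE-responsive beta-lactamase reporter in HEK 293T cells was used. Treatment ran 3 h at 37 C; detection used LiveBLAzer B/G FRET substrate for 2 h at room temperature.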

[15] = cAMP Responsive Elements (CRE) small molecule antagonists, cell-based qHTS assay (AID 1963591; active means well fitted inhibition curve with a large enough effect in the signal ratio in the repeat runs, not every such curve was filed as active; the % refers to the signal ratio)
Summary of the method: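 HEK293T cells carrying a CRE-driven beta-lactamase reporter receive compound and NKH477 (0.25 uM final) for 3 h. Fluorescence from LiveBLAzer B/G FRET substrate is read after 2 h at room temperature.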

[16] = molecular target: Beta-2 adrenergic receptor (Homo sapiens) (UniProt P07550); test: Adrenergic beta2 receptor (ADRB2) small molecule antagonists, cell-based qHTS assay (AID 1963592); further: nearly all actives have a fitted effect of over 50% in size; further: potency means the concentration at half of the fitted maximal effect
Summary of the method: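 Cells (CHO, stable ADRB2 overexpression) incubated 18-20hr at 37C; compounds added from DMSO; agonist mix (1nM isoproterenol, 100uM IBMX, 25uM Ro-20-1724) added; 0.5hr RT; d2-cAMP and anti-cAMP-cryptate added; 1hr RT; 665/615 nm read.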

[17] = molecular target: D(2) dopamine receptor (Homo sapiens) (UniProt P14416); test: Dopamine D2 receptor (DRD2) small molecule agonists, cell-based qHTS assay (AID 1963594); further: nearly all actives have a fitted effect of over 35% in size
Summary of the method: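 HEK293 cells stably expressing human DRD2, pre-treated with PDE inhibitor Ro20-1724 (0.1 mM final) and compound 10 min at room temperature, then stimulated with NKH477 (200nM […]) for 30 min. cAMP read by HTRF (665/620 nm).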

[18] = molecular target: D(2) dopamine receptor (Homo sapiens) (UniProt P14416); test: Dopamine D2 receptor (DRD2) small molecule antagonists, cell-based qHTS assay (AID 1963595; active means well fitted inhibition curve with a large enough effect in the signal ratio in the repeat runs, with a control signal flat; the % refers to the signal ratio)
Summary of the method: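 Stable D2 receptor HEK293 line, 24 h after seeding. Compound preincubated 10 min, then quinpirole (12 nM) with forskolin analogue NKH477 (200 nM), 30 min, room temperature. Detection by time-resolved FRET of cAMP.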

[19] = p53 small molecule agonists, cell-based qHTS assay: qHTS cell viability counter screen (AID 1963581); further: nearly all actives have a fitted effect of over 45% in size
Summary of the method: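 Following 5 h attachment, HCT-116 p53RE-bla cells took up compound for 16 h at 37 C; the reporter was read with B/G FRET substrate (2 h RT), and viability then via CellTiter-Glo ATP luminescence.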

[20] = p53 small molecule agonists, cell-based qHTS assay with rat liver microsomes: qHTS cell viability counter screen (AID 1963580); further: nearly all actives have a fitted effect of over 45% in size
Summary of the method: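 Viability is assessed in parallel with the p53 reporter read: HCT-116 p53RE-bla cells receive compounds plus rat microsomes and NADPH (0.5 mg/mL final apiece), incubate 16 h at 37 C, and then CellTiter-Glo luminescence is recorded.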

Beta-2 adrenergic receptor (Homo sapiens), sequence (P07550 whole entry, looked up): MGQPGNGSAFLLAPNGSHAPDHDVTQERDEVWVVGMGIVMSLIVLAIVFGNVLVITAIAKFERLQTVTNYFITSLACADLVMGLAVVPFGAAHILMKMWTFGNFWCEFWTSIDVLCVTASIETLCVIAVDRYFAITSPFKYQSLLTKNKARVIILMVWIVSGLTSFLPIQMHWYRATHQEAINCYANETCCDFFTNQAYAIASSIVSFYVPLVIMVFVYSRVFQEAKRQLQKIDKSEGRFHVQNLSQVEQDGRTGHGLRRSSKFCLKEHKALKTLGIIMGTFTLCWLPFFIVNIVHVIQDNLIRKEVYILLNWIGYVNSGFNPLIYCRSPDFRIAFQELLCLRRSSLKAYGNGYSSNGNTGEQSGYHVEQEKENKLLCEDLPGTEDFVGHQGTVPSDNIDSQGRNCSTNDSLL
Gonadotropin-releasing hormone receptor (Homo sapiens), sequence (P30968 whole entry, looked up): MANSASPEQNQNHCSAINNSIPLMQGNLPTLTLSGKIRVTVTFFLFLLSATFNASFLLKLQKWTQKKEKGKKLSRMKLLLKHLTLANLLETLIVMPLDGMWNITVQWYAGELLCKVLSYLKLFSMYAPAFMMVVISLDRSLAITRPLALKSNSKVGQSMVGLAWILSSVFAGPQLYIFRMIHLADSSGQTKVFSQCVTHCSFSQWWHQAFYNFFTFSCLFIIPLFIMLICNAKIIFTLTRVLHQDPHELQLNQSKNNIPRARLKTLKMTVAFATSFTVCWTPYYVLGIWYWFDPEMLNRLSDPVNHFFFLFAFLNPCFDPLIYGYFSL
D(2) dopamine receptor (Homo sapiens), sequence (P14416 whole entry, looked up): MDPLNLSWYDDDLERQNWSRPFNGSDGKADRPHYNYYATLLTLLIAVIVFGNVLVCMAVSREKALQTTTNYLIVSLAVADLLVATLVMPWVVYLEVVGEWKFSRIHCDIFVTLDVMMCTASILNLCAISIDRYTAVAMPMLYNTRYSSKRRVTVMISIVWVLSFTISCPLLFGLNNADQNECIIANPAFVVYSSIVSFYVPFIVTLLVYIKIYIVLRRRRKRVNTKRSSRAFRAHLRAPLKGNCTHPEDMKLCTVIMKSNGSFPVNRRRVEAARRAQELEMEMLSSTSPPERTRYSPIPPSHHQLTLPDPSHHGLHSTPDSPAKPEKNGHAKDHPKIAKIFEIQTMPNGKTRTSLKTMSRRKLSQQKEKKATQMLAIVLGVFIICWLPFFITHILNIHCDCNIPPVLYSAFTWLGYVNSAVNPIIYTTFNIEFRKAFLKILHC
Muscarinic acetylcholine receptor M1 (Homo sapiens), sequence (P11229 whole entry, looked up): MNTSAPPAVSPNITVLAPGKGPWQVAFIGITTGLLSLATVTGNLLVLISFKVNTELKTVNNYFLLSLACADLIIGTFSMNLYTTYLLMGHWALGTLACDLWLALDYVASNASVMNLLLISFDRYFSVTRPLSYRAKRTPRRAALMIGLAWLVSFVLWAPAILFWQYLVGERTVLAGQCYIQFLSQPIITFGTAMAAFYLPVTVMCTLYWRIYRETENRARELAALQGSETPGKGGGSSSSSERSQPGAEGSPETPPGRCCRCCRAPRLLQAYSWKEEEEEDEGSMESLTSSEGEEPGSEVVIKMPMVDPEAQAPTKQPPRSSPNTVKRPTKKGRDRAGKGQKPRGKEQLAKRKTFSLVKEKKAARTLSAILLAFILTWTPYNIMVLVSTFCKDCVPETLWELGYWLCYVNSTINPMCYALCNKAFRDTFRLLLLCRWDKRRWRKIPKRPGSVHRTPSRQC
5-hydroxytryptamine receptor 2A (Homo sapiens), sequence (P28223 whole entry, looked up): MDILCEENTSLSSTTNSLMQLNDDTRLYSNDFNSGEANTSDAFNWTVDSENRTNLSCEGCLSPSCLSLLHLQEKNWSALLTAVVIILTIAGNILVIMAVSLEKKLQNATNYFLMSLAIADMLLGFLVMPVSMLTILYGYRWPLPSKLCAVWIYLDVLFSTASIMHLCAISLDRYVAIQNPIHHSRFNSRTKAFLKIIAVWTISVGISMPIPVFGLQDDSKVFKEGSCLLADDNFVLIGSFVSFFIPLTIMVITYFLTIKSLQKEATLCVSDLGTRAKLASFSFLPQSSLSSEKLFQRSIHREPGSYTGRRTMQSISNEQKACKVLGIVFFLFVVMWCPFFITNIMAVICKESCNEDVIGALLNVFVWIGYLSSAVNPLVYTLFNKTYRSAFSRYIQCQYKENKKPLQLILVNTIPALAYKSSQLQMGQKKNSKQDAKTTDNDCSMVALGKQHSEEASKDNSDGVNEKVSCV
KiSS-1 receptor (Homo sapiens), sequence (Q969F8 whole entry, looked up): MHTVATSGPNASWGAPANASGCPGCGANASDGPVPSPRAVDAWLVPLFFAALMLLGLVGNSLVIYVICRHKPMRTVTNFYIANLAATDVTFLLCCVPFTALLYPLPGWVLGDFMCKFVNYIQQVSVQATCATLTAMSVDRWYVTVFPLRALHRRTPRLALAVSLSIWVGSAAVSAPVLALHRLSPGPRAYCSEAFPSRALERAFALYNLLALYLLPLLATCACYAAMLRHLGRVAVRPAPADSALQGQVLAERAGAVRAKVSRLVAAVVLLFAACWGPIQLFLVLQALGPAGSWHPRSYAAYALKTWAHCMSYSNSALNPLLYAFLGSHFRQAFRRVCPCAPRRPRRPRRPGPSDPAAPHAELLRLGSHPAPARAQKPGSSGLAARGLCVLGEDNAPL

Compound	Potency [1]	Potency [2]	Potency [3]	Potency [4]	Potency [5]	Potency [6]	Potency [7]	Potency [8]	Potency [9]	Potency [10]	Potency [11]	Potency [12]	Potency [13]	Potency [14]	Potency [15]	Potency [16]	Potency [17]	Potency [18]	Potency [19]	Potency [20]
C=CCN=C=S	inactive	inactive	inactive	inactive	inactive	inactive	inactive	inactive	inactive	inactive	inactive	inactive	inactive	inactive	inactive	inactive	inactive	inactive	–	–
Brc1ccc(Oc2ccccc2)cc1	inactive	35.2 µM (active) and inactive	inactive	inactive	inactive	inactive	inactive	inactive	inactive	inactive	–	–	inactive	inactive	inactive	inactive	–	inactive	inactive	–
CC(C)(C#N)N=NC(C)(C)C#N	inactive	inactive	inactive	inactive	inactive	inactive	inactive	–	inactive	inactive	inactive	inactive	inactive	inactive	inactive	inactive	inactive	inactive	inactive	inactive
OCCCl	inactive	inactive	inactive	inactive	inactive	inactive	inactive	inactive	–	inactive	inactive	inactive	inactive	inactive	inactive	inactive	–	inactive	–	–
O=C/C=C/c1ccco1	inactive	inactive	inactive	inactive	inactive	inactive	inactive	–	inactive	inactive	inactive	inactive	inactive	inactive	inactive	inactive	inactive	–	inactive	inactive
N[C@@H](Cc1ccc(N(CCCl)CCCl)cc1)C(=O)O	inactive	inactive	inactive	inactive	inactive	inactive	inactive	inactive	–	–	–	–	–	inactive	inactive	inactive	inactive	inactive	inactive	–
ClCc1ccccc1CCl	inactive	61.1 µM (active)	inactive	inactive	inactive	inactive	inactive	inactive	inactive	inactive	–	inactive	inactive	inactive	inactive	inactive	inactive	inactive	inactive	–
O=S(=O)(Cl)Cl	inactive	inactive	inactive	inactive	inactive	inactive	inactive	–	inactive	inactive	inactive	inactive	inactive	inactive	inactive	inactive	inactive	inactive	inactive	inactive
CC[n+]1c(-c2ccccc2)c2cc(N)ccc2c2ccc(N)cc21	48.3 µM (active) and 7.5 µM (active)	inactive and 10.6 µM (active)	inactive	inactive	inactive	inactive	inactive	inactive	–	inactive	–	8.36 µM (active) and 9.18 µM (active)	inactive	inactive	–	–	–	–	–	–
CCOC(=O)C(O)(c1ccc(Cl)cc1)c1ccc(Cl)cc1	61.8 µM (active)	inactive	inactive	inactive	inactive	inactive	inactive	inactive	inactive	33.8 µM (active) and inactive	–	8.48 µM (active)	inactive	–	–	69.3 µM (active) and inactive	inactive	inactive	inactive	–
c1ccc2c(c1)Oc1ccccc1O2	inactive	inactive	inactive	inactive	inactive	inactive	inactive	inactive	inactive	inactive	inactive	inactive	inactive	inactive	inactive	inactive	inactive	inactive	–	–
NNC(N)=S	16 µM (active)	21.7 µM (active)	inactive	inactive	inactive	inactive	inactive	inactive	inactive	inactive	inactive	inactive	inactive	inactive	–	inactive	inactive	inactive	inactive	–
O=C(Cl)C(Cl)Cl	inactive	inactive	inactive	inactive	inactive	inactive	inactive	–	inactive	inactive	inactive	inactive	inactive	inactive	–	inactive	inactive	inactive	inactive	inactive
CCOP(=S)(OCC)SCSc1cc(Cl)ccc1Cl	inactive	inactive	inactive	inactive	inactive	inactive	inactive	inactive	inactive	inactive	inactive	inactive	inactive	inactive	–	inactive	inactive	inactive	inactive	–
